In PubChem BioAssay (Tox21):
Inconclusive results are not listed. Activity calls are given as the source filed them. Unless noted, calls come from the whole dose curve.

Columns and labels:
[1] = target: Estrogen receptor (Homo sapiens) (UniProt P03372); test: qHTS assay to identify small molecule agonists of the estrogen receptor alpha (ER-alpha) signaling pathway in the presence of an antagonist (AID 1259383); note: nearly all actives have a fitted effect of over 15% in size; note: potency is the fitted concentration of half-maximal effect
How it was run: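 Agonist-mode confirmation run in the presence of 10.0nM (final) ICI-182,780 antagonist. The reporter was ERE-driven luciferase in VM7Luc4E2 cells, grown in charcoal-stripped serum. Cells were exposed to 15-concentration compound series for 22hr, then ONE-Glo luminescence was read.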

[2] = qHTS assay to identify small molecule agonists or antagonists of the thyroid stimulating hormone receptor (TSHR) signaling pathway - wild type cell line counter screen (AID 1259384)
How it was run: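 Wild-type HEK293 cells were plated 18 h at 37 C/5% CO2, pin-dosed with compound plus Ro20-1724 medium, held 30 min at room temperature, then given cAMP-d2 and anti-cAMP-cryptate; fluorescence was read after 1 h. Fifteen concentrations, triplicate.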

[3] = target: Thyrotropin receptor (Homo sapiens) (UniProt P16473); test: qHTS assay to identify small molecule antagonists of the thyroid stimulating hormone receptor (TSHR) signaling pathway (AID 1259385); note: nearly all actives have a fitted effect of over 20% in size
How it was run: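 TSHR-HEK293 cells were plated and held 18 h at 37C/5% CO2, then given compound plus Ro20-1724 and stimulated with TSH at 1.5 ng/mL final. After 30 min at room temperature, cAMP was detected with cAMP-d2/anti-cAMP-cryptate (1 h) by fluorescence.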

[4] = target: Progesterone receptor (Homo sapiens) (UniProt P06401); test: qHTS assay to identify small molecule agonists of the progesterone receptor (PR) signaling pathway (AID 1346784); note: nearly all actives have a fitted effect of over 30% in size; note: potency is the fitted concentration of half-maximal effect
How it was run: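 PR-UAS-bla HEK 293T cells (beta-lactamase reporter under UAS) in 2% charcoal-stripped FBS, dosed with 23 nL compound after 6 hr, incubated 16hr at 37C. LiveBLAzer B/G FRET substrate added, fluorescence read after 2 hours.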

[5] = target: Progesterone receptor (Homo sapiens) (UniProt P06401); test: qHTS assay to identify small molecule antagonists of the progesterone receptor (PR) signaling pathway (AID 1346795; active = well fitted inhibition curve with a large enough effect in the signal ratio in the repeat runs, not every such curve was filed as active; the % refers to the signal ratio; note: potency is the fitted concentration of half-maximal effect)
How it was run: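 PR-UAS-bla HEK293T cells with beta-lactamase reporter under UAS control, in 2% charcoal-stripped FBS, treated with compounds plus 1 nM promegestone (R5020, final) for 16 hr at 37C. Read-out: FRET beta-lactamase substrate fluorescence after 2 hr at room temperature.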

[6] = qHTS assay to identify small molecule antagonists of the progesterone receptor (PR) signaling pathway - cell viability counter screen (AID 1346798; active = well fitted curve in the direction sought with a large enough effect in the repeat runs; an effect the other way counts as inactive or inconclusive; note: series mostly up to about 92 µM; nearly all actives have a fitted effect of over 50% in size)
How it was run: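 PR-UAS-bla HEK293T cells, 3,000/well in 2% charcoal-stripped FBS medium, dosed with compounds plus R5020 agonist and incubated 16 h at 37C. Viability then measured in the same wells by CellTiter-Glo luminescence after 30 min at RT.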

[7] = qHTS assay to identify small molecule agonists of the progesterone receptor (PR) signaling pathway - cell viability counter screen (AID 1346799); note: nearly all actives have a fitted effect of over 45% in size
How it was run: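 Counter screen in the PR-UAS-bla HEK293T wells (2% charcoal-stripped FBS, 16 h compound exposure at 37 C) after the bla read. CellTiter-Glo added, 30 min at room temperature, luminescence read as cell viability.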

[8] = qHTS assay to identify small molecule antagonists of the TGF-beta/Smad signaling pathway - cell viability counter screen (AID 1346824; active = well fitted curve in the direction sought with a large enough effect in the repeat runs; an effect the other way counts as inactive or inconclusive; note: nearly all actives have a fitted effect of over 50% in size)
How it was run: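 SBE-bla HEK 293T cells were plated overnight at 37 C, then given compounds in DMSO plus TGF-beta1 (added as 0.25 ng/mL solution) for 5 hr. After the bla read, CellTiter-Glo was added to the same wells and luminescence read after 30 min at room temperature.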

[9] = qHTS assay to identify small molecule agonists of the TGF-beta/Smad signaling pathway - cell viability counter screen (AID 1346829; active = well fitted curve in the direction sought with a large enough effect in the repeat runs; an effect the other way counts as inactive or inconclusive; note: top concentration of the series differs between compounds; nearly all actives have a fitted effect of over 45% in size)
How it was run: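 Luminescence from CellTiter-Glo, read after a 30 min room-temperature incubation, gives cell viability of SBE-bla HEK 293T cells treated 5 hr with compounds at 37 C.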

[10] = qHTS assay to identify small molecule agonists of the estrogen receptor alpha (ER-alpha) signaling pathway in the presence of an antagonist - cell viability counter screen (AID 1259386; active = well fitted curve in the direction sought with a large enough effect in the repeat runs; an effect the other way counts as inactive or inconclusive; note: series mostly up to about 92 µM; nearly all actives have a fitted effect of over 30% in size)
How it was run: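 Compounds tested at 15 concentrations for 22 h at 37C alongside 10.0nM (final) ICI-182,780 antagonist, in VM7Luc4E2 cells grown in phenol red-free, charcoal-stripped medium. Viability read by CellTiter-Fluor fluorescence after 1 h reagent incubation.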

Measured: Potency

Sequence of Estrogen receptor (Homo sapiens) (P03372 whole entry, looked up): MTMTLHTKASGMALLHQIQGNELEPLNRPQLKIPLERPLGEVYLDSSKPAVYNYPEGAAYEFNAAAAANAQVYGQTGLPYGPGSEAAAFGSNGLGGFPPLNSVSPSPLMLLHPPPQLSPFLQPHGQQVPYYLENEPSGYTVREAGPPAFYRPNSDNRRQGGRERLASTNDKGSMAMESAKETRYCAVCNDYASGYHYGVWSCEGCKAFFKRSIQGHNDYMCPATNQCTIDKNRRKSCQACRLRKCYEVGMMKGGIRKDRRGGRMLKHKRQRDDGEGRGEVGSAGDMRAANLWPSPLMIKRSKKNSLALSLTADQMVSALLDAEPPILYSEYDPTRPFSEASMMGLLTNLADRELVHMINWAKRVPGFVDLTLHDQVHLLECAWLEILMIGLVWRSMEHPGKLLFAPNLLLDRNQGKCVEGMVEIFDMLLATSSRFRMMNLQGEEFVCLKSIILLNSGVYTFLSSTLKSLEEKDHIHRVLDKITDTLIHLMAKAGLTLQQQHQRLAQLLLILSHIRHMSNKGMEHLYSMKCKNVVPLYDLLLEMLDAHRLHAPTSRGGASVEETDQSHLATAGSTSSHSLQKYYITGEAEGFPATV
Sequence of Thyrotropin receptor (Homo sapiens) (P16473 whole entry, looked up): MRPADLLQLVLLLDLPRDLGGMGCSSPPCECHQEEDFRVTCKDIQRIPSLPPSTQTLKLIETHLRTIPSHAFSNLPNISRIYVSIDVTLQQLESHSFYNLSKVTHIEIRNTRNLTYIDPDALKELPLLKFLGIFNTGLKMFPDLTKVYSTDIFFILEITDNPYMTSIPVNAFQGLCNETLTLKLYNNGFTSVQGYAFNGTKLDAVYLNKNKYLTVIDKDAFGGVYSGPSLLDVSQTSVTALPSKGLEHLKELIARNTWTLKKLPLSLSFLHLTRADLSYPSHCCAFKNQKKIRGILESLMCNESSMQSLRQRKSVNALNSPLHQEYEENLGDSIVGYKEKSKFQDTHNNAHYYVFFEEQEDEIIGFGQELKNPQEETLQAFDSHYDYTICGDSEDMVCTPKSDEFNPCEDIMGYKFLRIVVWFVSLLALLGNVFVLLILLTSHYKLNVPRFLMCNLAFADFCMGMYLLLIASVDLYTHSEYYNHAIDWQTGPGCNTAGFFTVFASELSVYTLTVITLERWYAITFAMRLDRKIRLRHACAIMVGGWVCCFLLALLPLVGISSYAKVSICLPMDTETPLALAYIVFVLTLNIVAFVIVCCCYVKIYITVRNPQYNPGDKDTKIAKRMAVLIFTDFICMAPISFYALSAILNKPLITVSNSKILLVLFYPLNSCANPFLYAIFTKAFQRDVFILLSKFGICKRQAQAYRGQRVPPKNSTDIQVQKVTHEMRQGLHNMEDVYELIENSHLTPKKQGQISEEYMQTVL
Sequence of Progesterone receptor (Homo sapiens) (P06401 whole entry, looked up): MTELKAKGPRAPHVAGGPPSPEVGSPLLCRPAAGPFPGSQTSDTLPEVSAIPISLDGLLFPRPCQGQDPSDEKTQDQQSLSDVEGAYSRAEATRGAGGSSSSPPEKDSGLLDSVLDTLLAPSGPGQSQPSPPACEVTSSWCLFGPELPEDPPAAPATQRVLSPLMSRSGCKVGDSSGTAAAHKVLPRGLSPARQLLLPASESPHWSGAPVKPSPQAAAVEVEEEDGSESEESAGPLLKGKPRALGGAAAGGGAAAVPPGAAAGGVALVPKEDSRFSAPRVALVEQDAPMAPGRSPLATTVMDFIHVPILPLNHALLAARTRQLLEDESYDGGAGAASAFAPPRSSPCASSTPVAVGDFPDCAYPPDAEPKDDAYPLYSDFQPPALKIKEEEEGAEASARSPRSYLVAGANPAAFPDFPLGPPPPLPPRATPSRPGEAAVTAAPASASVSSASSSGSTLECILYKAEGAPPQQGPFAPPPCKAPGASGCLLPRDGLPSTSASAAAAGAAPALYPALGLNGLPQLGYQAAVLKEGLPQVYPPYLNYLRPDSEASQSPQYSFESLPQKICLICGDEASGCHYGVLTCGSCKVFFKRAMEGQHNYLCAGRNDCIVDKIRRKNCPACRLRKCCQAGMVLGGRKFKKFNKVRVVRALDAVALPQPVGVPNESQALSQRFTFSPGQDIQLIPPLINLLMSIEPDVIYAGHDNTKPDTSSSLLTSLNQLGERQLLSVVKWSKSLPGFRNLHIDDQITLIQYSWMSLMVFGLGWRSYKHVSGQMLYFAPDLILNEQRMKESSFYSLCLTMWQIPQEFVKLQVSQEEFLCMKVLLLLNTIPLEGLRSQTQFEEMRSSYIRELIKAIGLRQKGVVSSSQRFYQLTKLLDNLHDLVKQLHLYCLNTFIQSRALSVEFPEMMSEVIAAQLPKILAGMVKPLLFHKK

CC(C)Nc1ccccc1
inactive: [1] | [2] | [3] | [4] | [5] | [6] | [7] | [8] | [9]

CC1OCCC1=O (configuration not stated)
inactive: [1] | [2] | [3] | [10] | [6] | [7] | [8] | [9]

C#CCN[C@@H]1CCc2ccccc21
inactive: [1] | [2] | [3] | [10] | [5] | [6] | [7] | [8] | [9]

C[C@@H](O)C(=O)O
inactive: [1] | [2] | [3] | [10] | [6] | [8] | [9]

CC(C)CO
inactive: [1] | [2] | [3] | [10] | [7] | [8] | [9]

Cc1ccc(C(=O)O)cc1[N+](=O)[O-]
inactive: [1] | [2] | [3] | [4] | [5] | [6] | [7] | [8] | [9]

C[C@]12CCC(=O)C=C1CC[C@H]1[C@@H]3CC[C@](O)(C(=O)CO)[C@@]3(C)C[C@H](O)[C@@]12F
active: [4] 1.68 µM
inactive: [1] | [2] | [3] | [5] | [6] | [8] | [9]

Cc1c(NC(=O)c2cccnc2)c(=O)n(-c2ccccc2)n1C
inactive: [1] | [2] | [3] | [10] | [5] | [6] | [7] | [8] | [9]

Cc1c(N)cccc1Cl
inactive: [1] | [2] | [3] | [10] | [6] | [7] | [8] | [9]

CC12CCC(C1)C(C)(C)C2O (configuration not stated)
inactive: [1] | [2] | [3] | [10] | [5] | [6] | [7] | [8] | [9]

CCCCCCCCCOC(=O)c1ccccc1C(=O)OCCCCCCCCC
inactive: [1] | [2] | [3] | [4] | [5] | [6] | [8] | [9]

CCC(=O)Oc1ccc2c(c1)CC[C@@H]1[C@@H]2CC[C@@]2(C)[C@H]1C[C@@H](OC(=O)CC)[C@@H]2OC(=O)CC
active: [1] 75 nM | [5] 1.88 µM
inactive: [2] | [3] | [4] | [6] | [7] | [8] | [9]

CC(C)Cn1cnc2c1c(=O)n(C)c(=O)n2C
inactive: [1] | [2] | [3] | [10] | [5] | [6] | [8] | [9]

Cc1ccc(N)cc1S(=O)(=O)O
inactive: [1] | [2] | [3] | [4] | [5] | [6] | [7] | [8] | [9]

CC(C)C[C@@H]1[C@H](c2ccccc2)OC(=O)N1CCCN1CCCCCC1
inactive: [1] | [2] | [3] | [4] | [8] | [9]

CC1(C)O[C@H]2CC(=O)OC[C@]23[C@H]2CC[C@@]4(C)[C@H](c5ccoc5)OC(=O)[C@H]5O[C@]54[C@]2(C)C(=O)C[C@@H]13
inactive: [1] | [2] | [3] | [4] | [6] | [7] | [8] | [9]

Cc1c(Cl)cccc1Cl
inactive: [1] | [2] | [3] | [4] | [5] | [8] | [9]

CCC(C)C(C)=O (configuration not stated)
inactive: [1] | [2] | [3] | [4] | [5] | [6] | [7] | [8] | [9]

O=C(CCCCC(=O)Nc1c(I)cc(I)c(C(=O)O)c1I)Nc1c(I)cc(I)c(C(=O)O)c1I
inactive: [1] | [2] | [3] | [4] | [5] | [7] | [8] | [9]

CC1c2ccccc2CN1NC(=O)c1ccc(Cl)c(S(N)(=O)=O)c1 (configuration not stated)
inactive: [1] | [2] | [3] | [10] | [6] | [7] | [8] | [9]

O=C(O)CNC(=O)CNC(=O)CNC(=O)CSC(=O)c1ccccc1
inactive: [1] | [2] | [3] | [10] | [5] | [6] | [7] | [8] | [9]

Cc1ccccc1C(N)=O
inactive: [1] | [2] | [3] | [4] | [5] | [6] | [7] | [8] | [9]

O=C(O)c1cc2ccccc2nc1C(=O)O
inactive: [1] | [2] | [3] | [4] | [6] | [7] | [8] | [9]

O=C1CCCCO1
inactive: [1] | [2] | [3] | [10] | [6] | [7] | [8] | [9]

CCCC(CC)c1ccccc1 (configuration not stated)
inactive: [1] | [2] | [3] | [10] | [6] | [7] | [8] | [9]

COP(=O)(O)OP(=O)(O)OC
inactive: [1] | [2] | [3] | [4] | [5] | [6] | [7] | [8] | [9]

CSc1cnccn1
inactive: [1] | [2] | [3] | [10] | [5] | [6] | [7] | [8] | [9]

CCCCCCCCCCOC(C)=O
inactive: [1] | [2] | [3] | [10] | [6] | [7] | [8] | [9]

O=C1CCC(=O)N1Cl
inactive: [1] | [2] | [3] | [10] | [5] | [6] | [8] | [9]

C/C(CC(C)C)=N\O
inactive: [1] | [2] | [3] | [4] | [5] | [6] | [7] | [8] | [9]

CN(C)CCCO[C@@H]1[C@H]2OC(C)(C)O[C@H]2O[C@@H]1C(O)CO (some centres not stated)
inactive: [1] | [10] | [4] | [5] | [6] | [7] | [8] | [9]

COC(=O)c1cccc(Cl)c1
inactive: [1] | [2] | [10] | [4] | [5] | [6] | [7] | [8] | [9]

OCC1CCC(CO)CC1 (configuration not stated)
inactive: [1] | [3] | [10] | [4] | [5] | [7] | [8] | [9]

O=C1OCCO1
inactive: [1] | [3] | [10] | [5] | [6] | [7] | [8] | [9]

COc1cc2c(cc1OC)C(=O)C(CC1CCN(Cc3ccccc3)CC1)C2 (configuration not stated)
inactive: [1] | [2] | [3] | [5] | [6] | [7] | [8] | [9]

CCOCCOCC
inactive: [1] | [3] | [10] | [4] | [5] | [6] | [7] | [8] | [9]

O=C(NCN1CCOCC1)c1cnccn1
inactive: [1] | [10] | [4] | [5] | [6] | [7] | [8] | [9]

CN(C)CCCCl
inactive: [1] | [2] | [10] | [4] | [6] | [7] | [8] | [9]

O=C(O)CCCCCC(=O)O
inactive: [1] | [10] | [4] | [5] | [6] | [7] | [8] | [9]
